# Results reported in PubChem BioAssay.
# The source made the active and inactive calls. Unless noted, how the calls were made is not given here.
# Experiments:
# [1] = test system: XIP peptide (Xip251-270) binding; test: XIP fragment 251-270 binding compounds – biochemical, small-molecule microarray, fluorescence 635/667 nm, 0.1 µg/mL protein, primary screen (AID 1182); conditions: fluorescent protein binding, 635 nm, higher = more signal, called active from +8 up or from −8 down
# XIP peptide (Xip251-270) = test: compounds binding XIP fragment 251-270 – biochemical, small-molecule microarray, fluorescence 635/667 nm, 0.5 µg/mL protein, primary screen (AID 1183); conditions: fluorescence 635 nm, higher = more signal
# [2] = blood-stage malaria parasite viability loss – strain 3D7, DAPI fluorescence, 100 nL, primary screen (AID 1184);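 further: parasites grown inside human red blood cells in medium with human serum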; conditions: P. falciparum 3D7 growth, 3 d, higher = more signal
# [3] = target: Homeobox protein Hox-A13 (Mus musculus) (UniProt Q62424); test: disruptors of Hoxa13 oligonucleotide interaction – biochemical, fluorescence polarization, labeled oligonucleotide, primary screen (AID 1185); conditions: Hoxa13:DNA binding, 15 min, higher = more signal, called active from +8 up or from −8 down
# Chain of Homeobox protein Hox-A13 (Mus musculus) (Q62424 whole entry, looked up): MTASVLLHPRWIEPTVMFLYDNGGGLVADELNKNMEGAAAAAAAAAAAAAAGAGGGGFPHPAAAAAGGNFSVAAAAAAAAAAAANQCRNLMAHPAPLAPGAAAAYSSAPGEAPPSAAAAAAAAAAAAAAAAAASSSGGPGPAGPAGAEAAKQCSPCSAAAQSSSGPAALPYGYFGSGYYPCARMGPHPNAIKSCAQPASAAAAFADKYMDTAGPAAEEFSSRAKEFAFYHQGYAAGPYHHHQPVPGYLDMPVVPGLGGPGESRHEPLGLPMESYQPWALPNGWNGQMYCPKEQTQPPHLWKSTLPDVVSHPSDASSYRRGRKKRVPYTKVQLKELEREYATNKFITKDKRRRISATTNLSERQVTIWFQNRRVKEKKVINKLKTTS
# [4] = blockers of DNA damage checkpoint Chk1 activation – imaging, HeLa, hydroxyurea, phospho-Chk1 antibody, percent positive cells, primary screen (AID 1186); conditions: hydroxyurea-induced phospho-Chk1 immunofluorescence imaging, higher = more signal
# [5] = blockers of DNA damage checkpoint Chk1 activation – imaging, HeLa, hydroxyurea, phospho-Chk1 nuclear intensity, primary screen (AID 1187); conditions: hydroxyurea-induced phospho-Chk1 immunofluorescence imaging, higher = more signal
SMILES,composite z-score [1],composite z-score (XIP peptide (Xip251-270)),z-score [2],z-score [3],z-score [4],z-score [5]
COc1ccc([Si](C)(C)[C@@H]2[C@@H](CC(=O)N3Cc4ccccc4C[C@H]3CO)O[C@]3(C(=O)N(C)c4c(Br)cc(C)cc43)[C@H]2C)cc1,-0.223 (inactive),0.565,-2.35,-4.06 (inactive),-0.79 (inactive),-0.12 (inactive)
C=C(CCCC)C(=O)CC[C@@H](OC(=O)c1cccnc1)c1ccc(CO)o1,0.67 (inactive),0.561,-0.46,-4.35 (inactive),0.575 (inactive),-0.023 (inactive)
COc1ccc(C#Cc2ccc3c(c2)[C@]2(C(=O)N3)[C@H](c3ccccc3OCCO)N3[C@H](c4ccccc4)[C@H](c4ccccc4)OC(=O)[C@H]3[C@@H]2C(=O)O)cc1,2.03 (inactive),0.695,-1.27,-4.32 (inactive),-0.331 (inactive),-0.416 (inactive)
COC(=O)[C@@]1(Cc2ccccc2)[C@H]2c3cc(C(=O)N4CCCC4)n(Cc4nc5ccccc5[nH]4)c3C[C@H]2CN1C(=O)c1ccccc1,1.33 (inactive),0.213,-1.65,-3.97 (inactive),-1.01 (inactive),-0.881 (inactive)
CC1CC/C=C\[C@H]2OC34C=CCN(Cn5nnc6ccccc65)C(=O)[C@H]3N(C(CO)C(C)C)C(=O)[C@@H]4C2C(=O)O1 (some centres not stated),0.575 (inactive),0.212,-0.918,-5.58 (inactive),0.822 (inactive),0.71 (inactive)
O=C(C1N=C(c2ccc(OCCCO)cc2)N(c2ccccc2)O1)N1CCOCC1 (configuration not stated),0.254 (inactive),0.206,-0.277,-2.88 (inactive),-0.554 (inactive),-0.262 (inactive)
CN1C(=O)[C@]2(Cc3ccccc3)N=C(c3ccc(OCCCO)cc3)O[C@@H]2c2ccccc21,0.97 (inactive),0.818,-2.3,-4.54 (inactive),-0.276 (inactive),0.0593 (inactive)
CC(C)[C@@H](CO)NC(=O)[C@H]1[C@@H](c2ccccc2)N(c2ccccc2)O[C@@H]1C,-0.795 (inactive),-0.248,0.484,-1.23 (inactive),-0.0482 (inactive),0.564 (inactive)
COC(=O)[C@@]1(Cc2ccc(OC)cc2)[C@H]2c3cc(C(=O)N4CCCC4)n(Cc4ccc(OC)c(OC)c4)c3C[C@H]2CN1C(=O)c1ccccc1,1.27 (inactive),0.653,-1.65,-4.91 (inactive),0.666 (inactive),0.699 (inactive)
C=CCOC(=O)[C@@H]1[C@H]2C(=O)O[C@H](c3ccccc3)[C@H](c3ccccc3)N2[C@H](c2ccc(OCCOC(=O)[C@@H]3C[C@@H]4C(=O)N[C@@H](CCCC[N+](C)(C)C)C(=O)N4[C@@H]3c3cccc(OCCO)c3)cc2)[C@@]12C(=O)Nc1ccc(I)cc12,1.18 (inactive),0.786,0.0875,6.23 (inactive),-0.558 (inactive),0.16 (inactive)
CC(C)N1C(=O)c2ccccc2[C@](C)(C(=O)NCc2ccccc2)[C@@H]1c1ccc(CO)cc1,-0.534 (inactive),0.48,-0.771,-1.51 (inactive),0.0268 (inactive),0.0578 (inactive)
C=CC[C@@]1(C(=O)N(C)C)N=C(c2ccc(OCCCO)cc2)O[C@@H]1c1ccccc1N=[N+]=[N-],0.158 (inactive),0.888,-2.09,-3.42 (inactive),0.0664 (inactive),0.157 (inactive)
COC(=O)c1c(CC[C@@H](CO)NC(=O)N[C@@H](C)Cn2cc(C3(O)CCCCC3)nn2)oc(C(C)=O)c1C(=O)OC,0.946 (inactive),0.836,-2.45,-3.05 (inactive),0.0032 (inactive),0.715 (inactive)
CC1CC/C=C\[C@H]2OC34C=CCN(C(C)(C)C)C(=O)[C@H]3N(CCCCCCO)C(=O)[C@@H]4C2C(=O)O1 (some centres not stated),1.87 (inactive),-0.512,0.621,-4.21 (inactive),-0.82 (inactive),0.193 (inactive)
CCN(CC)c1ccc(N2CC=CC34O[C@@H]5/C=C\CCCOC(=O)C5[C@H]3C(=O)N(CCO)[C@@H]4C2=O)cc1 (some centres not stated),0.482 (inactive),0.643,-1.52,-5.79 (inactive),0.225 (inactive),0.161 (inactive)
C=C/C=C/[C@H]1C(=C)CN([C@@H](Cc2ccccc2)C(=O)OC)[C@@H]1[C@H](O)Cc1ccccc1,-0.245 (inactive),0.497,-1.2,-1.43 (inactive),-0.0246 (inactive),-0.368 (inactive)
COCCOC(=O)N1C(=O)[C@@]2(c3cc(C#Cc4ccc(OC)cc4)ccc31)[C@H](c1ccc(O)cc1)N1[C@H](c3ccccc3)[C@H](c3ccccc3)OC(=O)[C@H]1[C@@H]2C(=O)NC[C@H](O)c1ccccc1,0.27 (inactive),0.77,-1.66,-0.934 (inactive),-0.192 (inactive),0.249 (inactive)
COc1cc2c(cc1OC)CN(C(=O)[C@@H]1[C@H]3C(=O)O[C@H](c4ccccc4)[C@H](c4ccccc4)N3[C@H](c3ccc(O)cc3)[C@@]13C(=O)Nc1ccc(C#CC4(O)CCCCCC4)cc13)CC2,0.479 (inactive),0.774,-0.489,-1.53 (inactive),0.263 (inactive),0.812 (inactive)
CC(CO)N1C(=O)[C@@H]2C3C(=O)OCCC/C=C\[C@H]3OC23C=CCN(c2ccc4ccccc4c2)C(=O)[C@@H]13 (some centres not stated),0.372 (inactive),0.0016,0.252,-3.77 (inactive),-0.663 (inactive),-0.182 (inactive)
O=C1C2C=CC(C(O)c3c(F)cccc3Cl)N(Nc3ccccc3)C2C(=O)N1c1ccccc1 (configuration not stated),0.469 (inactive),0.702,-0.342,-3.25 (inactive),0.653 (inactive),0.683 (inactive)
C=CCOC(=O)[C@H]1[C@@H]2C(=O)O[C@@H](c3ccccc3)[C@@H](c3ccccc3)N2[C@@H](c2ccc(OCCOC(=O)[C@H]3C[C@H]4C(=O)N5CCC[C@H]5C(=O)N4[C@H]3c3ccc(O)cc3)cc2)[C@]12C(=O)Nc1ccc(I)cc12,2.85 (inactive),0.84,-1.28,0.622 (inactive),-0.187 (inactive),0.366 (inactive)
COCCCNC(=O)C1N=C(c2ccc(OCCCO)cc2)N(c2ccccc2)O1 (configuration not stated),1.84 (inactive),0.779,-0.572,-2.25 (inactive),-0.0836 (inactive),0.164 (inactive)
[N-]=[N+]=NCc1ccccc1C[C@]1(C(=O)NCC(O)CO)N=C(c2ccc(OCCCO)cc2)O[C@H]1c1ccccc1 (some centres not stated),0.417 (inactive),-0.148,-0.836,-6.51 (inactive),0.112 (inactive),0.377 (inactive)
CCCC#C[Si](O[C@H](CC)c1cn([C@H](CO)Cc2ccccc2)nn1)(C(C)C)C(C)C,0.149 (inactive),0.405,0.129,-0.713 (inactive),0.112 (inactive),-0.311 (inactive)
[N-]=[N+]=Nc1ccccc1C[C@]1(C(=O)NCC(O)CO)N=C(c2ccc(OCCCO)cc2)O[C@H]1c1ccccc1N=[N+]=[N-] (some centres not stated),0.0936 (inactive),-0.316,-2.44,-5.33 (inactive),-0.467 (inactive),-0.312 (inactive)
CC(=O)n1cc(C(O)C2C=CC3C(=O)N(C)C(=O)C3N2Nc2ccccc2)c2ccccc21 (configuration not stated),0.144 (inactive),0.383,0.413,-3.76 (inactive),-0.47 (inactive),-0.987 (inactive)
O=C1NC(=O)C2C1C=CC(C(O)Cc1ccccc1)N2Nc1ccc(Cl)cc1Cl (configuration not stated),0.0966 (inactive),-0.474,0.17,-5.64 (inactive),0.985 (inactive),1.09 (inactive)
